# Measured values from PubChem BioAssay (EPA / NIEHS).
# Results filed as inconclusive are left out. Active and inactive are the calls of the source. How the source made its calls, unless noted: active means hit-call score of the fitted dose curve at least 0.9, where 1 is the maximum; inactive means score below 0.9.
# Tests used:
# [1] = CCTE_Harrill_HTTr_Viability_MCF7: CCTE's 6-hour Cell Viability Assessment for the High-Throughput Transcriptomics (HTTr) Platform, in MCF-7 cells cultured in DMEM + 10% fetal bovine serum, Harrill Lab (AID 2284010)
# Procedure, shortened: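 Cells were dosed with chemicals in an eight-point dilution series, imaged 6 hours later for propidium iodide uptake, and the endpoint was analyzed by bidirectional fitting against DMSO as negative control.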
# [2] = CCTE_Harrill_HTTr_Apoptosis_MCF7: CCTE's 6-hour Apoptosis Assessment for the High-Throughput Transcriptomics (HTTr) Platform, in MCF-7 cells cultured in DMEM + 10% fetal bovine serum, Harrill Lab (AID 2284011)
# Procedure, shortened: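 Read-out: CellEvent Caspase 3/7 Green signal by high content imaging, gain-of-signal indicating apoptosis. MCF-7 cells, DMEM + 10% FBS, eight-point dilution series, 6 h exposure. Curves fitted bidirectionally relative to DMSO negative control.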
# [3] = CCTE_Harrill_HTTr_CellCount_MCF7: CCTE's Cell Proliferation Assessment for the High-Throughput Transcriptomics (HTTr) Platform, Harrill Lab (AID 2284012; active means hit-call score of the fitted dose curve at least 0.9, where 1 is the maximum;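 further: count of Hoechst-stained nuclei per well by high-content imaging in MCF-7 cells; cells exposed to compound for six hours; intended direction is loss of nuclei count meaning fewer cells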)
# Procedure, shortened: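 Chemicals in eight-point dilution series are added to MCF-7 cells for six hours, nuclei are stained with Hoechst and imaged, and per-well nuclei counts are fitted in both directions relative to DMSO controls.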
# [4] = CCTE_Shafer_MEA_acute_burst_number: CCTE's Neural Acute Assay for Single-Electrode Bursts, Shafer Lab (AID 2284013)
# Procedure, shortened: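 Spontaneous network activity of primary rat cortical neurons was recorded extracellularly on microelectrode arrays at 37 C, with 40-min periods before and during exposure to 0.03-40 uM compound on DIV 13 or 15.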
# [5] = CCTE_Shafer_MEA_acute_burst_duration_mean: CCTE's Neural Acute Assay for Mean Burst Duration, Shafer Lab (AID 2284014);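 further: hits are decreases in mean burst duration relative to DMSO controls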
# Procedure, shortened: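 Read-out is the per-well percent change in mean burst duration (first to last spike within a single-electrode burst) between 40-min recordings before and after compound. Cultures were primary rat cortical neurons on MEAs, dosed at 0.03-40 uM on DIV 13 or 15.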
# [6] = CCTE_Shafer_MEA_acute_per_burst_spike_number_mean: CCTE's Neural Acute Assay for Average Number of Spikes Per Burst, Shafer Lab (AID 2284015);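 further: hits are decreases in mean spikes per burst versus baseline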
# Procedure, shortened: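 Read-out: percent change in mean spikes per burst, each well's post-exposure 40-min recording versus its own 40-min baseline. Rat cortical cultures, DIV 13 or 15, compounds 0.03-40 uM; DMSO is negative control, loss-of-signal fitting.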
# [7] = CCTE_Shafer_MEA_acute_interburst_interval_mean: CCTE's Neural Acute Assay for Mean Interburst Interval, Shafer Lab (AID 2284016);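 further: percent change of mean interburst interval versus each well's own pre-dose baseline; curves fitted for decrease in interburst interval relative to DMSO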
# Procedure, shortened: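 Rat cortical cultures, DIV 13/15; 20 min equilibration, 40 min baseline, compound 0.03-40 uM, 40 min re-recording, 37 C. Spikes detected at 8x rms noise (300-5000 Hz band-pass). Endpoint: % change in interburst interval, fitted in loss direction vs DMSO.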
# [8] = CCTE_Shafer_MEA_acute_burst_percentage_mean: CCTE's Neural Acute Assay for Percentage of Spikes in a Burst, Shafer Lab (AID 2284017)
# Procedure, shortened: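 Rat cortical cultures, DIV 13/15, 37 C. Spikes detected at 8x rms noise (300-5000 Hz band-pass). Burst spikes/total spikes averaged across electrodes per well; % change post- vs pre-treatment (40 min each), loss-of-signal fit vs DMSO.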
# [9] = CCTE_Shafer_MEA_acute_burst_percentage_std: CCTE's Neural Acute Assay for Standard Deviation of Burst Percentage, Shafer Lab (AID 2284018);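 further: fitted in the negative direction so actives lower burst percentage SD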
# Procedure, shortened: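 Value is percent change from baseline in the across-electrode SD of spikes-in-bursts percentage, wells with >/= 10 active electrodes. Acute 40-min exposure to 0.03-40 uM on DIV 13 or 15 rat cortical cultures, recorded at 37 C after 40-min baseline.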
# [10] = CCTE_Shafer_MEA_acute_per_network_burst_spike_number_mean: CCTE's Neural Acute Assay for Average Number of Spikes in a Network Burst, Shafer Lab (AID 2284019)
# Procedure, shortened: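 Read-out is mean spike count per network burst, taken as percent change between a 40-min pre-exposure and a 40-min post-exposure recording per well. Rat primary cortical neurons on MEAs at 37 C, DIV 13 or 15; compounds at 0.03-40 uM.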
compound,measurement,setting,value
C=C(C)[C@H]1CC=C(C)CC1,outcome,[1],inactive
same,outcome,[2],inactive
same,outcome,[3],inactive
O=C(O)c1ccccc1Nc1cccc(C(F)(F)F)c1,outcome,[1],inactive
same,outcome,[2],inactive
COc1ccc(C(Cl)=C(c2ccc(OC)cc2)c2ccc(OC)cc2)cc1,outcome,[1],inactive
same,outcome,[2],inactive
O=C(/C=C/C=C/c1ccc2c(c1)OCO2)N1CCCCC1,outcome,[1],inactive
same,outcome,[2],inactive
Cc1cnc(NC(=O)C2=C(O)c3ccccc3S(=O)(=O)N2C)s1,outcome,[1],inactive
same,outcome,[2],inactive
c1ccc2c(c1)ccc1cc3c(ccc4ccccc43)cc12,outcome,[1],inactive
same,outcome,[2],inactive
CC(C)(Oc1ccc(C2CC2(Cl)Cl)cc1)C(=O)O (centres undefined),outcome,[1],inactive
same,outcome,[2],inactive
same,outcome,[3],inactive
O=C(O)CCCC[C@@H]1SC[C@@H]2NC(=O)N[C@@H]21,outcome,[1],inactive
same,outcome,[2],inactive
same,outcome,[3],inactive
CCCCCCC(O)CO (centres undefined),outcome,[1],inactive
same,outcome,[2],inactive
same,outcome,[3],inactive
COC(=O)C1=C(C)NC(C)=C(C(=O)OCC(C)C)C1c1ccccc1[N+](=O)[O-] (centres undefined),outcome,[1],inactive
same,outcome,[2],inactive
same,outcome,[3],inactive
C[C@]12C=CC(=O)C=C1CC[C@@H]1[C@@H]2[C@@H](O)C[C@@]2(C)[C@H]1CC[C@]2(O)C(=O)CO,outcome,[1],inactive
same,outcome,[2],inactive
same,outcome,[3],inactive
O=c1[nH]c(=O)c2[nH]c(=O)[nH]c2[nH]1,outcome,[1],inactive
same,outcome,[2],inactive
same,outcome,[3],inactive
CCCOC(=O)CCCCC(=O)OCCC,outcome,[1],inactive
same,outcome,[2],inactive
same,outcome,[3],inactive
CCC(=O)Oc1ccc(/C(CC)=C(\CC)c2ccc(OC(=O)CC)cc2)cc1,outcome,[1],inactive
same,outcome,[2],inactive
same,outcome,[3],inactive
C[C@]12CCC(=O)C=C1CC[C@@H]1[C@@H]2C(=O)C[C@@]2(C)[C@H]1CC[C@]2(O)C(=O)CO,outcome,[1],inactive
same,outcome,[2],inactive
same,outcome,[3],inactive
NC(=O)c1ccccc1O,outcome,[1],inactive
same,outcome,[2],inactive
same,outcome,[3],inactive
CC1(C)O[C@@H]2C[C@H]3[C@@H]4C[C@H](F)C5=CC(=O)CC[C@]5(C)[C@H]4[C@@H](O)C[C@]3(C)[C@]2(C(=O)CO)O1,outcome,[1],inactive
same,outcome,[2],inactive
same,outcome,[3],inactive
CCCCCCCCCCCCCCCC[n+]1ccccc1,AC50,[1],77.1 µM (active)
same,AC50,[2],61.4 µM (active)
same,outcome,[3],inactive
CC/C=C\C/C=C\C/C=C\CCCCCCCC(=O)O,outcome,[1],inactive
same,outcome,[2],inactive
same,outcome,[3],inactive
CCCCOCCOC(=O)COc1nc(Cl)c(Cl)cc1Cl,outcome,[1],inactive
same,outcome,[2],inactive
same,outcome,[3],inactive
Nc1ccc(N=Nc2ccccc2)c(N)n1,outcome,[1],inactive
same,outcome,[2],inactive
same,outcome,[3],inactive
Cc1oncc1C(=O)Nc1ccc(C(F)(F)F)cc1,outcome,[1],inactive
same,outcome,[2],inactive
same,outcome,[3],inactive
CCCCCCCCCCCCCCCC(=O)OCC,outcome,[1],inactive
same,outcome,[2],inactive
same,outcome,[3],inactive
c1ccc(-c2ccccn2)nc1,outcome,[1],inactive
same,outcome,[2],inactive
same,outcome,[3],inactive
CC(=O)NS(=O)(=O)c1ccc(N)cc1,outcome,[1],inactive
same,outcome,[2],inactive
same,outcome,[3],inactive
C1=Cc2ccccc2C1,outcome,[1],inactive
same,outcome,[2],inactive
same,outcome,[3],inactive
CC(=O)[C@H]1[C@H](C#N)C[C@H]2[C@@H]3CC=C4C[C@@H](O)CC[C@]4(C)[C@H]3CC[C@@]21C,outcome,[1],inactive
same,outcome,[2],inactive
same,outcome,[3],inactive
CCCCCCCC/C=C\CCCCCCCC(=O)O,outcome,[1],inactive
same,outcome,[2],inactive
same,outcome,[3],inactive
O=C1c2cccc(O)c2C(=O)c2c(O)cc(CO)cc21,outcome,[1],inactive
same,outcome,[2],inactive
same,outcome,[3],inactive
CCOC(=O)N1CCC(=C2c3ccc(Cl)cc3CCc3cccnc32)CC1,outcome,[1],inactive
same,outcome,[2],inactive
same,outcome,[3],inactive
CC(=O)OCC(=O)[C@@]12N=C(C)O[C@@H]1C[C@H]1[C@@H]3CCC4=CC(=O)C=C[C@]4(C)[C@H]3[C@@H](O)C[C@@]12C,outcome,[1],inactive
same,outcome,[2],inactive
same,outcome,[3],inactive
Cc1ccc(C(C)(C)C)cc1,outcome,[1],inactive
same,outcome,[2],inactive
same,outcome,[3],inactive
O=c1c2ccccc2oc2ccccc12,outcome,[1],inactive
same,outcome,[2],inactive
same,outcome,[3],inactive
C=C1C2CCC(C2)C1(C)C (centres undefined),outcome,[1],inactive
same,outcome,[2],inactive
same,outcome,[3],inactive
CN(C)c1ccc(N=Nc2ccccc2C(=O)O)cc1,outcome,[1],inactive
same,outcome,[2],inactive
same,outcome,[3],inactive
CC[C@H]1OC(=O)[C@H](C)[C@@H](O[C@H]2C[C@@](C)(OC)[C@@H](O)[C@H](C)O2)[C@H](C)[C@@H](O[C@@H]2O[C@H](C)C[C@H](N(C)C)[C@H]2O)[C@](C)(O)C[C@@H](C)C(=NOCOCCOC)[C@H](C)[C@@H](O)[C@]1(C)O,outcome,[1],inactive
same,outcome,[2],inactive
same,outcome,[3],inactive
CCCCC(CC)COCC1CO1 (centres undefined),outcome,[4],inactive
same,outcome,[5],inactive
same,outcome,[6],inactive
same,outcome,[7],inactive
same,outcome,[8],inactive
same,outcome,[9],inactive
same,outcome,[10],inactive
CC1(C)[C@H]2CC[C@]1(C)C(=O)C2,outcome,[1],inactive
same,outcome,[2],inactive
same,outcome,[3],inactive
Nc1ccc(N)c(Cl)c1,outcome,[4],inactive
same,outcome,[5],inactive
same,outcome,[6],inactive
same,outcome,[7],inactive
same,outcome,[8],inactive
same,outcome,[10],inactive
